In PubChem BioAssay (NCI) one finds growth data, which are given here for 13 compounds.

Each structure is given as a SMILES string. “And” between values parts separate entries of the source, which are not always exact repeats. Equal entries are not always repeated. This is part of a sample that, as a whole, favours compounds with a hit. Of some 83,000 tested, about 20% had one in any assay.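 Cells were grown in 96-well plates and exposed to the test compound at a single concentration for 48 hours; results are reported as percent growth, with values below 10 considered active.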 The source made the active and inactive calls.

Among the test systems are DU-145 prostate; K-562 leukemia; MALME-3M melanoma; MDA-MB-231 breast; RXF 393 renal; SF-268 CNS; SF-295 CNS; SF-539 CNS; UACC-257 melanoma; M14 melanoma.
Common to all, as to assay: NCI-60 one-dose screen, 48 h (100 = growth as untreated, 0 = no growth, -100 = all killed)
Holding throughout (conditions): 10 µM unless noted

With `COC(=O)c1nc(-c2ccccc2)oc1S(=O)(=O)N(C)CCO`, the growth with DU-145 prostate is 65.4% (inactive); in the test with K-562 leukemia, 22.2% (inactive); in the test on MALME-3M melanoma it was 69.6% (inactive); in the test with MDA-MB-231 breast it was 78.3% (inactive); in the test with RXF 393 renal it was 64.8% (inactive); in the test on SF-268 CNS it was 92.3% (inactive). Moreover, the growth was 104% (inactive) with SF-295 CNS, 68.7% (inactive) in the test on SF-539 CNS, 63.8% (inactive) in the test with UACC-257 melanoma and 41.1% (inactive) with M14 melanoma.

`C#Cc1cc(C(=O)Nc2ccc(CN3CCN(C)CC3)c(C(F)(F)F)c2)ccc1C`: the growth in the test with DU-145 prostate was 85.8% (inactive); in the test on K-562 leukemia, 7.97% (active); in the test on MALME-3M melanoma, 23.6% (inactive); in the test on MDA-MB-231 breast it was 59.2% (inactive); in the test with RXF 393 renal, 76.3% (inactive); with SF-268 CNS, 82.5% (inactive). Further, the growth with SF-295 CNS is 77% (inactive); with SF-539 CNS, 44% (inactive); in the test on UACC-257 melanoma, -32.9% (active); with M14 melanoma, -70.4% (active).

With `O=S(=O)(O)c1ccc(N=Nc2ccc(N=Nc3cccc4ccccc34)c(S(=O)(=O)O)c2)cc1`, the growth in the test with DU-145 prostate is 109% (inactive); with K-562 leukemia, 104% (inactive); in the test on MALME-3M melanoma, 107% (inactive); with MDA-MB-231 breast, 80.3% (inactive); in the test on RXF 393 renal it was 119% (inactive); in the test with SF-268 CNS it was 106% (inactive). Besides, the growth in the test with SF-295 CNS was 106% (inactive); in the test with SF-539 CNS, 102% (inactive); with UACC-257 melanoma it was 107% (inactive); in the test with M14 melanoma, 99.5% (inactive).

For the compound `Cc1ccc(-c2nc3nc(-c4ccc(Br)cc4)nc(N4CCCNCC4)c3o2)cc1`, the growth with DU-145 prostate is 14.2% (inactive); in the test with K-562 leukemia, -48.4% (active); in the test on MALME-3M melanoma it was 88.3% (inactive); in the test with MDA-MB-231 breast, -57% (active); in the test with RXF 393 renal, 87.1% (inactive); in the test with SF-268 CNS, 98.6% (inactive). The growth in the test on SF-295 CNS is 69.2% (inactive); in the test on SF-539 CNS, 3.79% (active); in the test on UACC-257 melanoma, 103% (inactive); in the test on M14 melanoma, -54.2% (active).

Consider `COc1ccc(/C(C)=C(\c2ccc(OCCN3CCCCCC3)cc2)c2ccc(OC(=O)C3CCCCC3)cc2)cc1`, for which the growth was -12.1% (active) in the test with DU-145 prostate; -23.5% (active) with K-562 leukemia; -81.2% (active) with MALME-3M melanoma; -84.1% (active) in the test with MDA-MB-231 breast; -83.1% (active) in the test on RXF 393 renal; -30.6% (active) in the test on SF-268 CNS. Also, the growth in the test with SF-295 CNS is -90.3% (active); with SF-539 CNS, -85.4% (active); in the test on UACC-257 melanoma, -71.4% (active); in the test on M14 melanoma, -70.4% (active).

Consider `NS(=O)(=O)OCC1OC(n2cnc3cncnc32)C(O)C1O` (stereo not given), for which the growth with DU-145 prostate was 13.2% [0.1 µM] (inactive); in the test with K-562 leukemia, 9.29% [0.1 µM] (active) and 7.85% [0.1 µM] (active); with MALME-3M melanoma it was 81.6% [0.1 µM] (inactive) and 50.7% [0.1 µM] (inactive); in the test with MDA-MB-231 breast, -25.1% [0.1 µM] (active) and -14.3% [0.1 µM] (active); with RXF 393 renal, 11.7% [0.1 µM] (inactive) and 1.25% [0.1 µM] (active); in the test on SF-268 CNS, 9.46% [0.1 µM] (active) and 13.5% [0.1 µM] (inactive). For the same compound, the growth with SF-295 CNS is 24% [0.1 µM] (inactive); in the test with SF-539 CNS, -2.66% [0.1 µM] (active) and -4.82% [0.1 µM] (active); in the test with UACC-257 melanoma, 60.8% [0.1 µM] (inactive) and 58.2% [0.1 µM] (inactive); in the test with M14 melanoma, 31.1% [0.1 µM] (inactive) and 16.6% [0.1 µM] (inactive).

Consider `C=C(C)[C@@H]1CC[C@]2(C)[C@H](CC(=O)N[C@H]3[C@@H]4C[C@](C)(C(=O)OC)CC[C@]4(C)CC[C@]32C)[C@@]1(C)CCC#N`, for which the growth in the test with DU-145 prostate was 94.4% (inactive); in the test with K-562 leukemia it was 50.3% (inactive); in the test on MALME-3M melanoma it was 86.7% (inactive); with MDA-MB-231 breast, 79.7% (inactive); with RXF 393 renal, 83% (inactive); with SF-268 CNS, 81.2% (inactive). Further, the growth in the test with SF-295 CNS was 81.2% (inactive); with SF-539 CNS it was 95.9% (inactive); in the test with UACC-257 melanoma, 83.7% (inactive); in the test with M14 melanoma, 86.8% (inactive).

Turning to `COc1nc2ccc(C)cc2cc1/C=[N+](\[O-])c1ccccc1`, the growth with DU-145 prostate is 95.5% (inactive); in the test on K-562 leukemia, 33.6% (inactive); in the test with MALME-3M melanoma it was 94% (inactive); in the test with MDA-MB-231 breast it was 78% (inactive); in the test on RXF 393 renal, 101% (inactive); with SF-268 CNS, 86.2% (inactive). Besides, the growth is 90.3% (inactive) in the test on SF-295 CNS, 89.8% (inactive) in the test on SF-539 CNS, 95.7% (inactive) in the test on UACC-257 melanoma and 86.8% (inactive) with M14 melanoma.

On to `CCCN1C(=O)/C(=c2\sc3n(c2=O)C2C(NN=3)N(CC)C(=O)N2CC)c2ccccc21` (stereo not given), for which the growth was 13.6% (inactive) in the test on DU-145 prostate; 9.52% (active) in the test with K-562 leukemia; 45.4% (inactive) with MALME-3M melanoma; 13.9% (inactive) in the test with MDA-MB-231 breast; 17.3% (inactive) with RXF 393 renal; 58.7% (inactive) in the test with SF-268 CNS. Besides, the growth in the test on SF-295 CNS was 7.46% (active); in the test with SF-539 CNS, -17% (active); with UACC-257 melanoma it was 24.5% (inactive); in the test on M14 melanoma, 17.5% (inactive).

As for `COc1cc(-c2nc(SCCC(C)C)nc(Nc3ccc(F)cc3)c2C#N)cc(OC)c1OC`, the growth was 66.2% (inactive) with DU-145 prostate; 85.2% (inactive) with K-562 leukemia; 94.4% (inactive) in the test with MALME-3M melanoma; 38.4% (inactive) with MDA-MB-231 breast; 95.5% (inactive) in the test on RXF 393 renal; 65.9% (inactive) in the test on SF-268 CNS. Further, the growth is 85.4% (inactive) in the test on SF-295 CNS, 52.3% (inactive) in the test with SF-539 CNS, 103% (inactive) with UACC-257 melanoma and 91% (inactive) in the test with M14 melanoma.

In the case of `COc1cc(NS(=O)(=O)C(C)C)cc(-c2cc(-c3ccc(N4CCNCC4)cc3)cnc2N)c1`, the growth in the test on DU-145 prostate is 90.8% (inactive); in the test with K-562 leukemia, 5.48% (active); in the test on MALME-3M melanoma it was 79.6% (inactive); in the test on MDA-MB-231 breast it was 89.8% (inactive); with RXF 393 renal it was 41% (inactive); with SF-268 CNS it was 70.3% (inactive). Further, the growth was 91.7% (inactive) in the test on SF-295 CNS, 58.3% (inactive) in the test on SF-539 CNS, 91.4% (inactive) with UACC-257 melanoma and 58.6% (inactive) in the test on M14 melanoma.

In the case of `CC(=O)c1nn(-c2ccccc2)/c(=N/N=Cc2cn(-c3ccccc3)nc2-c2cc3ccccc3oc2=O)s1`, the growth is 107% (inactive) in the test on DU-145 prostate; 98.5% (inactive) in the test on K-562 leukemia; 104% (inactive) with MALME-3M melanoma; 82.6% (inactive) with MDA-MB-231 breast; 111% (inactive) in the test on RXF 393 renal; 104% (inactive) in the test on SF-268 CNS. Moreover, the growth was 103% (inactive) in the test with SF-295 CNS, 99.6% (inactive) in the test with SF-539 CNS, 108% (inactive) in the test with UACC-257 melanoma and 97.4% (inactive) in the test with M14 melanoma.

Turning to `O=C(/C=C/c1ccc(F)cc1)Nc1ncc(Cc2ccc(F)cc2)s1`, the growth in the test on DU-145 prostate was 33% (inactive); with K-562 leukemia, 14% (inactive); with MALME-3M melanoma, 41.5% (inactive); with MDA-MB-231 breast, 75.7% (inactive); in the test with RXF 393 renal, 32.1% (inactive); with SF-268 CNS it was 52.3% (inactive). Further, the growth with SF-295 CNS is 20.2% (inactive); in the test with SF-539 CNS, 22% (inactive); in the test on UACC-257 melanoma it was 60.3% (inactive); in the test on M14 melanoma it was 19.9% (inactive).
